Measured values as given in PubChem BioAssay AID1159580 (chemical genetic matrix, 2015).
Screen size: about 5,500 compounds; about 2,000 (36%) were called active. Not shown: some 18% with an inconclusive outcome. Cut-off read from the data, not from the text of the source: active = normalized growth mostly below about 0.91 (no sharp cut-off); inconclusive = no clear call, values can overlap the other calls; inactive = mostly above about 0.92. The list shows a part of the results.

Experiment: chemical genetic growth profiling, strain panel (AID 1159580);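 note: tested at 20 µM; growth read once vehicle control cultures reached saturation at 30 °C; 1 = growth at the plate median or of vehicle wells; lower values mean less growth of the strain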
Settings: growth OD

Measured: normalized growth

COc1cc2c(cc1/C=C/C(=O)c1cc(OC)c(OC)cc1OC)OCO2
inactive: S. cerevisiae deletion strains, locus YBR021W, strain FUR4, active compounds read low 1.14 | S. cerevisiae deletion strains, locus YBR229C, strain ROT2, active compounds read low 0.968 | S. cerevisiae deletion strains, locus YCL029C, strain bik1, active compounds read low 1.02 | S. cerevisiae deletion strains, locus YDL035C, strain GPR1, active compounds read low 1 | S. cerevisiae deletion strains, locus YDL074C, strain BRE1, active compounds read low 1.05 | S. cerevisiae deletion strains, locus YDL101C, strain DUN1, active compounds read low 0.994 | S. cerevisiae deletion strains, locus YDL134C, strain PPH21, active compounds read low 1.01 | S. cerevisiae deletion strains, locus YDL185W, strain tfp1, active compounds read low 1 | S. cerevisiae deletion strains, locus YDL192W, strain arf1, active compounds read low 1.01 | S. cerevisiae deletion strains, locus YDR101C, strain arx1, active compounds read low 0.998 | S. cerevisiae deletion strains, locus YDR150W, strain NUM1, active compounds read low 1.02 | S. cerevisiae deletion strains, locus YDR162C, strain NBP2, active compounds read low 0.974 | S. cerevisiae deletion strains, locus YDR318W, strain mcm21, active compounds read low 1.01 | S. cerevisiae deletion strains, locus YDR388W, active compounds read low 1.02 | S. cerevisiae deletion strains, locus YDR502C, strain sam2, active compounds read low 1.02 | S. cerevisiae deletion strains, locus YEL061C, strain CIN8, active compounds read low 1 | S. cerevisiae deletion strains, locus YER110C, active compounds read low 1.02 | S. cerevisiae deletion strains, locus YER155C, strain BEM2, active compounds read low 1.02 | S. cerevisiae deletion strains, locus YER167W, strain BCK2, active compounds read low 1.03 | S. cerevisiae deletion strains, locus YGL078C, strain dbp3, active compounds read low 0.997 | S. cerevisiae deletion strains, locus YGL086W, strain mad1, active compounds read low 1.01 | S. cerevisiae deletion strains, locus YGL248W, strain PDE1, active compounds read low 0.996 | S. cerevisiae deletion strains, locus YGR135W, strain pre9, active compounds read low 1.01 | S. cerevisiae deletion strains, locus YGR229C, strain SMI1, active compounds read low 1.01 | S. cerevisiae deletion strains, locus YGR252W, strain gcn5, active compounds read low 1.08 | S. cerevisiae deletion strains, locus YHR030C, strain SLT2, active compounds read low 1.02 | S. cerevisiae deletion strains, locus YHR079C, strain IRE1 (second series), active compounds read low 1 | S. cerevisiae deletion strains, locus YHR094C, strain hxt1, active compounds read low 1.01 | S. cerevisiae deletion strains, locus YHR129C, strain ARP1, active compounds read low 1.02 | S. cerevisiae deletion strains, locus YHR200W, strain rpn10, active compounds read low 1.02 | S. cerevisiae deletion strains, locus YIL066C, strain RNR3, active compounds read low 1.01 | S. cerevisiae deletion strains, locus YIL073C, strain SPO22, active compounds read low 1.06 | S. cerevisiae deletion strains, locus YIL125W, strain kgd1, active compounds read low 1.03 | S. cerevisiae deletion strains, locus YIR030C, strain dcg1, active compounds read low 1.01 | S. cerevisiae deletion strains, locus YJL095W, strain BCK1, active compounds read low 1 | S. cerevisiae deletion strains, locus YJL134W, strain LCB3, active compounds read low 1.01 | S. cerevisiae deletion strains, locus YJL168C, strain set2, active compounds read low 1.01 | S. cerevisiae deletion strains, locus YJL187C, strain SWE1 (second series), active compounds read low 1 | S. cerevisiae deletion strains, locus YJR043C, strain POL32, active compounds read low 1.02 | S. cerevisiae deletion strains, locus YKL009W, strain mrt4, active compounds read low 1.02 | S. cerevisiae deletion strains, locus YKL068W, active compounds read low 1 | S. cerevisiae deletion strains, locus YKL085W, strain MDH1 (second series), active compounds read low 1 | S. cerevisiae deletion strains, locus YKL085W, strain MDH1, active compounds read low 1 | S. cerevisiae deletion strains, locus YKL190W, strain CNB1, active compounds read low 0.994 | S. cerevisiae deletion strains, locus YKR001C, strain vps1, active compounds read low 1.02 | S. cerevisiae deletion strains, locus YLR039C, strain RIC1, active compounds read low 0.994 | S. cerevisiae deletion strains, locus YLR058C, strain SHM2, active compounds read low 0.998 | S. cerevisiae deletion strains, locus YLR102C, strain apc9, active compounds read low 1.02 | S. cerevisiae deletion strains, locus YLR262C, strain YPT6, active compounds read low 1.01 | S. cerevisiae deletion strains, locus YLR268W, strain sec22, active compounds read low 1.02 | S. cerevisiae deletion strains, locus YLR330W, strain CHS5, active compounds read low 1.02 | S. cerevisiae deletion strains, locus YLR342W, strain FKS1 (second series), active compounds read low 1.06 | S. cerevisiae deletion strains, locus YLR371W, strain rom2, active compounds read low 1.02 | S. cerevisiae deletion strains, locus YLR418C, strain cdc73, active compounds read low 1.04 | S. cerevisiae deletion strains, locus YML016C, strain PPZ1, active compounds read low 1.01 | S. cerevisiae deletion strains, locus YML032C, strain rad52, active compounds read low 1.02 | S. cerevisiae deletion strains, locus YML124C, strain tub3, active compounds read low 0.995 | S. cerevisiae deletion strains, locus YMR078C, strain ctf18, active compounds read low 1.03 | S. cerevisiae deletion strains, locus YMR223W, strain ubp8, active compounds read low 1.01 | S. cerevisiae deletion strains, locus YMR263W, strain SAP30, active compounds read low 1 | S. cerevisiae deletion strains, locus YMR307W, strain GAS1, active compounds read low 1.21 | S. cerevisiae deletion strains, locus YNL067W, strain RPL9B, active compounds read low 0.998 | S. cerevisiae deletion strains, locus YNL128W, strain TEP1, active compounds read low 0.996 | S. cerevisiae deletion strains, locus YNL153C, strain GIM3, active compounds read low 0.983 | S. cerevisiae deletion strains, locus YNL233W, strain BNI4, active compounds read low 1.02 | S. cerevisiae deletion strains, locus YNL250W, strain rad50, active compounds read low 1.01 | S. cerevisiae deletion strains, locus YNL271C, strain bni1, active compounds read low 1.01 | S. cerevisiae deletion strains, locus YNL298W, strain CLA4, active compounds read low 1.02 | S. cerevisiae deletion strains, locus YNL307C, strain MCK1, active compounds read low 1.03 | S. cerevisiae deletion strains, locus YNL322C, strain KRE1, active compounds read low 1.01 | S. cerevisiae deletion strains, locus YNR052C, strain pop2, active compounds read low 1.01 | S. cerevisiae deletion strains, locus YOL006C, strain TOP1, active compounds read low 1.27 | S. cerevisiae deletion strains, locus YOL012C, strain htz1 1.18 | S. cerevisiae deletion strains, locus YOL147C, strain pex11, active compounds read low 1.01 | S. cerevisiae deletion strains, locus YOR061W, strain CKA2, active compounds read low 0.975 | S. cerevisiae deletion strains, locus YOR069W, strain VPS5, active compounds read low 1.01 | S. cerevisiae deletion strains, locus YOR136W, strain idh2, active compounds read low 1.02 | S. cerevisiae deletion strains, locus YOR144C, strain elg1, active compounds read low 1 | S. cerevisiae deletion strains, locus YOR184W, strain ser1, active compounds read low 0.993 | S. cerevisiae deletion strains, locus YOR316C, strain cot1, active compounds read low 1.04 | S. cerevisiae deletion strains, locus YPL055C, strain LGE1, active compounds read low 1.05 | S. cerevisiae deletion strains, locus YPR119W, strain clb2, active compounds read low 1.01 | S. cerevisiae deletion strains, locus YPR141C, strain kar3, active compounds read low 1.01 | S. cerevisiae deletion strains, locus YPR163C, strain tif3, active compounds read low 1.01 | S. cerevisiae deletion strains, locus YPR167C, strain met16, active compounds read low 1.01 | S. cerevisiae deletion strains, strain wtn01, active compounds read low 1.01 | S. cerevisiae strains, strain wild type, active compounds read low 1.01
